Compounds without any hit were thinned out: in the full panel of roughly 83,000, 20% have a hit.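 Cells were grown in 96-well plates and exposed to the test compound at a single concentration for 48 hours; results are reported as percent growth, with values below 10 considered active.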 Activity calls are given as the source filed them.

In the experiment the test system is LOX IMVI melanoma. The experiment in a line: NCI-60 one-dose screen, 48 h (100 = growth as untreated, 0 = no growth, -100 = all killed). The conditions noted are these: 10 µM unless noted. As for the experimental part: Growth inhibition of the LOX IMVI human tumor cell line is measured as a screen for anti-cancer activity. Cells are grown in 96 well plates and exposed to the test compound for 48 hours. Compounds are tested at a single concentration, which is 10^-5 M for most compounds. The reported endpoint is percent growth (GI% or GIPRCNT), where numbers from 0 - 100% represent growth inhibition, and numbers from -100% - 0 represent cell death. For example, a value of 40 represents 60% growth inhibition. A value of 0 means no net growth occurred over the course of the experiment. A value of -40 indicates 40% of cells at the beginning of the experiment died by the end of the experiment. A value of -100 means all cells are dead at the end of the experiment.
NCI-60 Human Tumor Cell Lines Screen was performed using the standard one-dose NCI protocol, which is described in more detail at https://dtp.cancer.gov/discovery_development/nci-60/default.htm.
Compounds with GIPRCNT values below 10 were considered active. Activity score was based on GIPRCNT using the following formula: […]
Score is 0 for GIPRCNT values of 100 or above, 50 for GIPRCNT values of 0, and 100 for GIPRCNT values of -100.
Consider `O=C(Nc1cccc(C(F)(F)F)c1)Nc1ccc(OCc2nnc(-c3ccc(Cl)cc3)o2)c(F)c1`, for which the growth was 63.5% (inactive).
Next, `O=C(CCc1nnc(SCc2ccccc2)s1)c1nc2ccccc2[nH]1`: 80.8% (inactive); `O=C(OC[C@H]1O[C@H](OC(=O)c2cc(O)c(O)c(OC(=O)c3cc(O)c(O)c(O)c3)c2)[C@H](OC(=O)c2cc(O)c(O)c(OC(=O)c3cc(O)c(O)c(O)c3)c2)[C@@H](OC(=O)c2cc(O)c(O)c(OC(=O)c3cc(O)c(O)c(O)c3)c2)[C@@H]1OC(=O)c1cc(O)c(O)c(OC(=O)c2cc(O)c(O)c(O)c2)c1)c1cc(O)c(O)c(OC(=O)c2cc(O)c(O)c(O)c2)c1`: 7.17% (active).
Under `COc1ccc(CCN2CCCN3C2=Nc2ccccc2S3(=O)=O)cc1` stands 27.7% (inactive).
Under `CC[C@@H]1OC(=O)[C@H](C)[C@@H](O[C@H]2C[C@@](C)(OC)[C@@H](O)[C@H](C)O2)[C@H](C)[C@@H](O[C@@H]2O[C@H](C)C[C@H](N(C)C)[C@H]2O)[C@](C)(O)C[C@@H](C)[C@@H]2N[C@@H](COCCOC)O[C@H]([C@H]2C)[C@]1(C)O` stands 94.8% (inactive).
In the case of `CN=C(NC)N/N=C(C)\C=N\NC(=NC)NC`, the growth was 109% (inactive).
Under `O=C(Nc1cccc(-n2cc(-c3ccncc3)c(-c3ccc(O)c(Cl)c3)n2)c1)Nc1ccc(Cl)c(C(F)(F)F)c1` stands 0.0501% (active); under `N#CCCN(CCO)c1ccccc1`, 107% (inactive).
As to `O=C1c2ccccc2-c2c1nc1ccccc1[n+]2[O-]`, the growth was 101% (inactive).
Next, `NC(=O)SCC(=O)Nc1ccccc1-c1ccccc1`: 90.6% (inactive).
Under `COc1cc(OC)c2cc(C(=O)O)c(=O)oc2c1` stands 67% (inactive); under `O=C(CCc1nnc2sc(Cc3ccccc3Cl)nn12)c1nc2ccccc2[nH]1`, 87.9% (inactive).
Next, `CCC(C)CC(C)C(=O)c1c(O)ccn(O)c1=O` (stereo not given): 6.78% (active); `COc1ccc(-c2nn(-c3ccccc3)cc2/C=C2\SC(=S)N(CCc3ccc(O)cc3)C2=O)cc1`: 72.9% (inactive); `COc1ccc(OC)c(NC(=O)c2cc3oc4ccccc4c3cc2O)c1`: 109% (inactive).
For `Cc1cc(NC(=O)Nc2cccc3ccccc23)no1`, the growth was 95.9% (inactive).
For the compound `O=C(Nc1ncc([N+](=O)[O-])s1)c1cccc([N+](=O)[O-])c1`, the growth is 52.1% (inactive).
Under `Cc1ccc(NC(=O)Nc2ccc(-c3cccnc3)cc2N2CCC(CO)CC2)cc1` stands 33.3% (inactive); under `O=NC1CC=CCC1c1ccccc1` (stereo not given), 104% (inactive).
Next, `CCCCCCCC1(C)NC(=O)NC1=O` (stereo not given): 103% (inactive); `COc1ccc(-c2cn(-c3ccccc3)c(-c3ccccc3)n2)cc1OC`: 14.5% (inactive).
Under `CCCC[N+](CCCC)=c1ccc2nc3c(C)cc(N(CC)CC)cc3sc-2c1` stands -70.4% (active); under `COc1ccc2[nH]cc(/C=C3/C(=O)Nc4ccc(F)cc43)c2c1`, 74.9% (inactive); under `COc1ccc(C2=NN(C(C)=O)C(c3cc(OC)c(OC)c(OC)c3)C2)cc1` (stereo not given), 90.6% (inactive).
For `O=Nc1ccc(O)c(=O)cc1`, the growth was -4.94% (active).
Under `O=[P@@]1(c2ccccc2)O[C@H](COCc2ccccc2)[C@@H](OCc2ccccc2)[C@H](OCc2ccccc2)[C@H]1NCc1ccccc1` stands 5.71% (active).
As for `CCC(C)CC(C)C(=O)c1c(O)ccn(OC)c1=O` (stereo not given), the growth is 32.4% (inactive).
As for `Nc1c2ccccc2nc2ccccc12` (tested in a mixture with another compound), the growth is 4.92% (active).
Under `Oc1ccccc1/C=N\Nc1ccccc1` stands 53% (inactive); under `O=C(Nc1nc(-c2ccc(Cl)cc2)cs1)c1cc(O)c(O)c(O)c1`, 1.72% (active).
With `C=C1CC[C@@H]2[C@](C)(COC(C)=O)[C@H](OC(C)=O)CC[C@@]2(C)[C@@H]1CC(Nc1ccc(S(=O)(=O)Nc2cc(C)on2)cc1)C1=CCOC1=O` (stereo not given in full), the growth was -72.7% (active).
Next, `O=C1c2nsnc2C(=O)c2c(F)c(F)c(F)c(F)c21`: -49.4% (active); `CC[N+](C)(CC)CCCC(C)Nc1ccnc2cc(Cl)ccc12` (stereo not given): 99.7% (inactive); `COc1ccc(-n2nc3c(c2-c2ccc(OC)c(OC)c2)-c2oncc2CC3)cc1`: 58.1% (inactive).
Next, `NNC(=O)NO`: 97.7% (inactive); `O=c1ccn(C2OC(CO)C(O)C2F)c(=O)[nH]1` (stereo not given): 106% (inactive).
As to `COc1ccc(/C=C2\COc3ccc(O)c(O)c3C2=O)cc1OC`, the growth is -68% (active).
Next, `CC(O)c1nc2c(c(=O)n(C)c(=O)n2C)n1C` (stereo not given): 104% (inactive); `Clc1ccccc1[C@@H]1C[C@@H]2Cc3cc(Br)c4ccccc4c3N1O2`: 37% (inactive).
In the case of `Cc1ccc(C(=O)Nc2ccc(Cl)cc2C(=O)NCc2ccccc2)cc1`, the growth was 79.2% (inactive).
